In PubChem BioAssay AID1345083 (National Center for Advancing Translational Sciences (NCATS), 2018) one finds Potency data, which are given here for 96 compounds.

The campaign covered roughly 94,000 compounds. About 6,200 (6.6%) were called active. Not shown: some 31% with an inconclusive outcome. Calls come from the whole dose curve; as a rule, active = well fitted inhibition curve with a large enough effect; inconclusive = small, poorly fitted or top-dose-only effect; inactive = flat fitted curve, though single readings scatter. The list comes from a sample in which actives are over-represented; it also holds similar structures and randomly drawn compounds. Where a call stands in place of a potency, no number is given.
Potency is the fitted concentration of half-maximal effect.

The test can be described thus: Cytotoxic Profiling in HEK 293 Cell Line of Diverse Libraries Using Quantitative High-Throughput Screening. Note: nearly all actives have a fitted effect of over 60% in size. The settings on record: HEK 293 viability, ATP luminescence (CellTiter-Glo), 48-72 h; series mostly up to 115 µM. The source says: Cell-based phenotypic screening is a commonly used approach to discover biological pathways, novel drug targets, chemical probes and high-quality hit-to-lead molecules. Many hits identified from high-throughput screening campaign are ruled out through a series of follow-up potency, selectivity/specificity, and cytotoxicity assays. Prioritization of molecules with little or no cytotoxicity for a more in-depth downstream evaluation influence the future direction of projects, so cytotoxicity profiling of the screening libraries at early stage is essential for increasing the likelihood of candidate success. In this study, we analyzed results from a cell-based cytotoxicity screening campaign, comprising nearly 10,000 compounds in NCATS annotated libraries, and over 100,000 compounds in a diversity library, evaluated in four normal cell lines (HEK 293, NIH 3T3, CRL-7250 and HaCat) and a cancer cell line (KB 3-1, a HeLa subline) with overall screening outcomes, hit rates, pan-activity and selectivity. For the annotated library, we also examined the primary targets and mechanistic pathways regularly associated with cell death. To our knowledge, this is the first study to use high-throughput screening to profile large libraries for cytotoxicity assessment in both normal and cancer cell lines. In summary, the results generated here constitutes a valuable resource for the scientific community and provides insight on identifying cytotoxic compounds with particular mechanisms of action, and prioritizing compounds with suitable cytotoxicity profile for further evaluation.
HEK 293 cells were seeded into white 1536-well plates using a Multidrop Combi peristaltic dispenser (ThermoFisher, Waltham, MA) at a density of 250 cells/well in 5 uL of medium respectively. A pintool (Kalypsys) was used to transfer 23 nL of compound solution to the 1536-well assay plates. After 48 or 72 hr incubation at 37 degree Celsius, 5% CO2 and 95% humidity, 2.5 uL of CellTiter-Glo (Promega) was dispensed into each well using a dispenser (Aspect Automation, St. Paul, MN) with solenoid valves (Lee Valves, Westbrook CT). Plates were left at room temperature for 10 min before imaging the ATP-coupled luminescence using a ViewLux microplate imager (PerkinElmer, Waltham, MA).
Take `CN(C)[C@@H]1CO[C@H](CNS(=O)(=O)c2ccccc2)[C@H]1O`: the Potency entry is “inactive”.
Under `Cc1cnc(C2CC2)n1C1CCN(C(=O)C(C)C)CC1` stands “inactive”; under `Cn1ncc2c(C(=O)NCC#N)cc(-c3cccc(C(F)(F)F)c3)nc21`, “inactive”.
Under `COc1ccc(-c2cc(N3CCC(NC(=O)c4ccc(N(C)C)cc4)C3)n[nH]2)cc1` (stereo unspecified) stands 70.8 µM (active); under `NC(=O)[C@@H](Cc1ccccc1)NC(=O)[C@@]1(O)C[C@@H](O)[C@H](O)[C@@H](NC(=O)Nc2ccc(OC(F)(F)F)cc2)C1`, “inactive”; under `COc1cc(C(=O)N2CCCN(S(C)(=O)=O)c3ccccc32)cc(OC)c1OC`, “inactive”.
For `CC(C)(C)c1ccnc(N[C@H]2CO[C@H]3[C@@H]2OC[C@H]3OC(=O)Nc2cccc(C(F)(F)F)c2)n1` the value was 39.8 µM (active); for `Cc1ccc(N2CC(c3noc(-c4cc(Cl)ccc4F)n3)CC2=O)cc1` (stereo unspecified), “inactive”.
As for `COC(=O)NC1CCCN(c2ccc3nnc(C)n3n2)C1` (stereo unspecified), the Potency entry is “inactive”.
For `O=C(NCc1ccc(F)c(F)c1)c1ccc2nnc(-c3cccnc3)n2c1` the value was “inactive”; for `O=C(Cn1nc2n(c1=O)CCCCC2)N1CCc2ccccc21`, “inactive”; for `CNC(=O)C1CCCCN1Cc1ccc(-c2cccs2)cc1` (stereo unspecified), 28.2 µM (active).
For `CN(C)C(=O)c1cccnc1OC1CCN(S(=O)(=O)c2ccc(F)c(F)c2)C1` (stereo unspecified) the value was “inactive”; for `COCC(=O)Nc1nc2c(s1)C[C@@H]1[C@](C)(CO)[C@H](O)CC[C@@]1(C)[C@@H]2CC(=O)NCCN1CCOCC1`, “inactive”.
For the compound `COc1ccccc1-c1cccc(CN2CCCC(C(=O)NCC3CC3)C2)c1` (stereo unspecified), the Potency was 39.8 µM (active).
For `COCC(=O)N1CCCN(Cc2ccncc2)C(c2ccccc2)CC(=O)NCC1` (stereo unspecified), the Potency entry is “inactive”.
For `N#Cc1cccc(NC(=O)O[C@@H]2CO[C@H]3[C@@H]2OC[C@@H]3Nc2nccc(-c3ccccc3)n2)c1` the value was 22.4 µM (active).
Turning to `COc1ccc(-c2cccc(C(=O)NC3CC3)c2)nn1`, the Potency result is “inactive”.
For `O=C(NCCc1cnccn1)c1coc(COc2cccc(C(F)(F)F)c2)n1` the value was “inactive”.
Under `CCn1ncc(N2CCC(NC(=O)C(C)c3ccccc3)CC2)cc1=O` (stereo unspecified) stands “inactive”; under `O=C(c1cnccn1)N1CCC2(COc3ncccc3[S+](=O)([O-])N2)C1` (stereo unspecified), “inactive”.
For `COCCn1c(C)nnc1-c1cc(-c2cccc(F)c2)ccn1` the value was “inactive”; for `Cn1nc(-c2nncn2CC2CC2)c2c1CCN(C(=O)CC1CCCC1)C2`, “inactive”.
For the compound `COc1ccc2nc([C@H]3CCN(Cc4ccc(NC(C)=O)cc4)C3)[nH]c2c1`, the Potency result is “inactive”.
For `Cc1nn2c(c1-c1ccccc1-c1ccccc1)N(CC1CC1)CCC2`, the Potency is 2.82 µM (active).
For `CCC(c1ccccn1)N(C)C(=O)c1cc(COc2ccccc2)[nH]n1` (stereo unspecified) the value was “inactive”.
For `COC[C@H]1NC(=O)CC[C@H]1C(=O)NCc1cccc(C(F)(F)F)c1` the value was “inactive”; for `Cc1nn(-c2ccccc2)c2c1C(C)N(C1CN(C(=O)Nc3ccccc3)C1)C2=O` (stereo unspecified), “inactive”.
Under `Cc1ccc(CCN2CCCCC23Cc2ccccc2CN(C(=O)CCCC(=O)O)C3)cc1` (stereo unspecified) stands “inactive”; under `CC(=O)N1CCC(Oc2ccc(Cl)cc2C(=O)N2CCN(CC3CC3)CC2)CC1`, “inactive”.
On to `COc1ccccc1C(=O)N1CCN(c2cc(C(F)(F)F)ncn2)CC1`, for which the Potency entry is “inactive”.
Under `COc1ccc(C(=O)N2CC(c3nnc(-c4ccncc4)o3)C3(CCOCC3)C2)cn1` (stereo unspecified) stands “inactive”.
Under `COc1ccccc1C(=O)N1CCC2(CCC(=O)N(Cc3ccccc3)CC2)CC1` stands “inactive”.
For `O=C1CCCCC(CNC(=O)c2ccoc2)N1` (stereo unspecified) the value was “inactive”; for `COC(=O)[C@H](Cc1ccc(OC)cc1)NC(=O)[C@H]1CN(S(=O)(=O)c2ccccc2)CCN1C(C)=O`, “inactive”; for `CC(C)c1nc(CCNC(=O)[C@H]2CNC[C@@H](C(=O)N3CCCC3)C2)cs1`, “inactive”.
As to `CCOC(=O)C1CC1CN1CCCC12Cc1ccccc1CNC2=O` (stereo unspecified), the Potency result is “inactive”.
Under `COc1ccc(CC2CCOC3(CCN(C(=O)NCC(C)C)CC3)C2)cc1` (stereo unspecified) stands 39.8 µM (active); under `Cc1cc(=O)n(CC(=O)N2C[C@H](CO)C[C@H](CN(C)C)C2)nc1C`, “inactive”.
For `COc1ccccc1CN1CCc2nc(C(C)C)nc(-c3ccc(O)cc3)c2C1` the value was “inactive”.
For `CN1C[C@@H](NC(=O)c2ccc(C(C)(C)C)cc2)C[C@H]1c1nc(-c2ccc3ccccc3c2)no1` the value was 22.4 µM (active).
For the compound `COc1ccc(C(=O)NCCC2CCN(C(=O)Nc3cc(F)ccc3F)CC2)cc1`, the Potency result is “inactive”.
Under `COc1ccc(CN2CCN3C(=O)N(c4ccccc4)C[C@H]3C2)cn1` stands “inactive”; under `O=C(NCCc1ccccc1)NC1CCc2nn(CC3CC3)c(=O)n2CC1` (stereo unspecified), “inactive”.
For `CN1C(=O)c2cccn2CC1C(=O)Nc1ccc(F)cc1F` (stereo unspecified) the value was “inactive”; for `Cc1ccc(CN2CCOCCNC(=O)CC2)o1`, “inactive”; for `CC(C)C(=O)Nc1ccc(C2(C(=O)NCCN3CCCCC3)CCCCC2)cc1`, “inactive”.
Under `COc1ccc(CC(=O)NC2CCCc3c2[nH]c2ccccc32)cc1` (stereo unspecified) stands 35.5 µM (active); under `CNC(=O)[C@@H](Cc1ccccc1)N1CCC[C@H]1C(=O)NCC1CC1`, “inactive”; under `COc1ccc(N2CC(c3noc(-c4ccc(C(C)(C)C)cc4)n3)CC2=O)cc1` (stereo unspecified), 44.7 µM (active).
Take `Clc1ccc(-c2nnc3n2CCN(Cc2cccnc2)C3)cc1`: the Potency result was “inactive”.
For `O=C(NCc1cccnc1)c1cn2cc(-c3cccc(C(F)(F)F)c3)sc2n1` the value was 28.2 µM (active); for `CC(=O)NCCC(=O)N1Cc2ccccc2CC2(CCCCN2CC2CCNC2)C1` (stereo unspecified), “inactive”; for `CN(C)c1cccc(-c2cnc(Nc3ccc(N4CCOCC4)cc3)c3c2CCO3)c1`, 22.4 µM (active).
Under `O=C(Cc1cccnc1)N1CCc2onc(-c3ccc(F)c(F)c3)c2C1` stands “inactive”; under `CN(Cc1ccccc1)C(=O)C[C@@H]1O[C@H](CNS(=O)(=O)c2ccc(Cl)cc2)[C@@H](O)[C@H]1O`, “inactive”; under `CCn1cc(S(=O)(=O)N2CCc3nn(CC4CC4)c(=O)n3CC2)cn1`, “inactive”.
Under `C#CCNC(=O)C1CN(c2ccc(OC)cc2)C(=O)N1` (stereo unspecified) stands “inactive”.
As for `CN(Cc1cccc2ccccc12)C1CCc2ccccc21` (stereo unspecified), the Potency result was “inactive”.
With `CC1(C)[C@H](Cc2cc(CC3CCCCC3)on2)C[C@@H]1NC(=O)C1CCC1`, the Potency was 35.5 µM (active).
For `CCN(CC)C(=O)C(NC(=O)c1ccc(OC)cc1)C1CCN(C(=O)c2ccc(F)cc2)CC1` (stereo unspecified) the value was “inactive”.
Under `O=c1[nH]c(-c2ccncc2)nc2c1CCN(S(=O)(=O)N1CCCC1)C2` stands “inactive”; under `COc1ccc(NC(=O)Cn2c(C)ccc(NS(=O)(=O)c3ccccc3)c2=O)cc1`, “inactive”.
As for `CNC(=O)[C@H]1C[C@H](Oc2cccnc2)CN1C(=O)NCCc1ccccc1`, the Potency entry was “inactive”.
For `CC(C)CNC(=O)c1nc2sccn2c1-c1ccncc1` the value was “inactive”.
As to `O=S(=O)(Cc1ccccc1)N1CCCC(Cc2nncn2CC2CC2)C1` (stereo unspecified), the Potency result was “inactive”.
Under `COc1ccc(Nc2cc3c(nc2-c2ccccc2)nc(C(=O)NCCN(C)C)n3C)cn1` stands “inactive”; under `COc1ccc(CC(=O)N2CCC(C(=O)N3CCC(N4Cc5ccccc5C4=O)CC3)CC2)cc1`, “inactive”.
For `COc1ccc(-c2cc(N3CCCC(NC(=O)c4cc(F)ccc4Cl)C3)n[nH]2)cc1` (stereo unspecified), the Potency is 28.2 µM (active).
For `COc1ccc(S(=O)(=O)N2CCC(N(C(=O)C3CC3)C3CCOCC3)CC2)cc1` the value was “inactive”.
Under `COc1ccc(C(=O)N2CCN(Cc3ccccc3-c3ccc(C)c(Cl)c3)CC2)cc1` stands “inactive”.
For `O=C1NCCCCCCN(Cc2ccncc2)[C@@H]2CN(C(=O)NCCc3ccccc3)CC[C@@H]12` the value was “inactive”; for `NC1CCCCN(C(=O)c2ccc3n[nH]nc3c2)C1` (stereo unspecified), “inactive”.
For `NC(=O)[C@@H]1C[C@H](Oc2ccccc2)CN1C(=O)Cc1cccc(F)c1`, the Potency result was “inactive”.
Under `CCOc1cc(C)c(CN2C[C@@H](CN(C)C)C[C@H](CO)C2)cc1C(C)C` stands 35.5 µM (active).
For `O=C1Cc2c(-c3ccc(F)cc3F)n[nH]c2CN1Cc1ccccc1F` the value was “inactive”.
For `C=CCN(C)c1nc(C)nc2c1CCN(C(=O)N1CCOCC1)CC2` the value was “inactive”; for `Cc1ccc(-c2cc(N3CCC(CNC(=O)c4ccc(N(C)C)cc4)CC3)n[nH]2)cc1`, “inactive”.
As for `Cc1nc(N2CCC(C(=O)NCc3ccc(C(C)C)cc3)CC2)cc(C(F)(F)F)n1`, the Potency was 31.6 µM (active).
For `COc1ccc(NC(=O)c2cc3c(N(C)Cc4ccccc4)nc(C)cn3n2)cc1F` the value was “inactive”; for `CCOc1ccc(NC(=O)c2ccc3c(c2)N(C)C2CCCN2C3=O)cc1` (stereo unspecified), “inactive”; for `COc1ccc(C)cc1NC(=O)Cn1nc2n(c1=O)CCCC2`, “inactive”.
For `CC(=O)N1CCOc2ccc(CCC(=O)NCc3nc4ccccc4n3C)cc2C1` the value was “inactive”; for `Cc1ncsc1CCC(=O)N[C@@H]1COCC[C@@H]1Oc1cccc(F)c1`, “inactive”; for `O=C(c1ccccc1Cl)N1CCN(C(=O)c2nc3cccnc3n(Cc3ccccc3)c2=O)CC1`, “inactive”.
For `COc1ccccc1-c1cc(C(=O)NC2CCCCC2)c2cnn(C)c2n1` the value was “inactive”.
In the case of `CCc1cccc(C)c1NC(=O)CN1C(=O)C(c2ccccc2)=NC12CCCC2`, the Potency result was “inactive”.
For `Cc1occc1C(=O)N[C@@H]1CN(Cc2cccnc2)C[C@H]1CN(C)C` the value was “inactive”.
Under `Cc1nnc(-c2cc(-c3ccccc3)ccn2)n1CCc1ccccc1` stands 89.1 µM (active).
Under `O=C(C1CCOCC1)N1CCOC[C@H](Oc2ccccc2)C1` stands “inactive”; under `CC(C)(C)c1nc(C(=O)N2CCOCC2)n2ccccc12`, “inactive”.
On to `O=C(NCCCN1CCCCC1)C1CCN(C(=O)N2CC3CC(C2)[C@H]2CCCC(=O)N2C3)CC1` (stereo partly specified), for which the Potency entry was “inactive”.
For `COCCN1Cc2cc(OC)ccc2N(CC(O)COc2ccc(OC)cc2)CCC1=O` (stereo unspecified) the value was “inactive”; for `Cc1ccc([S+](=O)([O-])N2CCN(C(=O)c3nc4cccnc4n(C4CCCC4)c3=O)CC2)cc1`, 39.8 µM (active).
Consider `O=C(CCn1ccn2nc3c(c2c1=O)CCCC3)Nc1ccc(F)cc1Cl`, for which the Potency entry is “inactive”.
For `COCC(=O)N(C1CCOCC1)C1CCN(S(=O)(=O)c2ccc(F)c(F)c2)CC1`, the Potency entry is “inactive”.
